Screening data (PubChem)
HCMV inh – human cytomegalovirus inhibition; AID 1259415; activity change, negative = inhibition, % at 57.5 µM; HFF cells, HCMV-luciferase reporter, 72 h; active compounds read low; 4.5% of 410,000 active; in the data active means activity change below about -60%; inconclusive means no clear call, values can overlap the other calls; inactive means above about -39%; further: on the % scale 0 is the no-effect control and ±100 the full control effect
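Two compound doses tested in HFFs infected with HCMV-luciferase, MOI 1 PFU/cell, 72 h at 37C. Lysate luminescence read with OneGlo; data normalized against buffer-only and 10uM Salinomycin inhibitor controls.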
HCV inhibitor – inhibitors of hepatitis C virus infection | Huh7.5.1 HCVcc-Cre infection, luciferase reporter, 44 h | AID 651820 | 3.4% of 340,000 active | Potency, µM (highest dose often 41.8 µM), for inactives: at the highest dose activity change, negative = inhibition, hits mostly inhibitors; further: potency means the concentration at half of the fitted maximal effect; on the % scale 0 is the no-effect control and ±100 the full control effect
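Cells (1,000/well) were plated 4 h before compound, then infected with HCVcc-Cre virus (~0.5 moi). After 44 h further culture, infection was read as luciferase luminescence following a 15 min substrate incubation at room temperature.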
Sm TGR inh – blocks Schistosoma mansoni thioredoxin glutathione reductase; Q962Y6; purified TGR, DTNB reduction, TNB absorbance 405 nm; 3% of 360,000 active; AID 485364; Potency, µM (highest dose often 114 µM), without a hit: at the highest dose activity change, negative = inhibition, actives largely listed as inhibitors; further: potency means the concentration at half of the fitted maximal effect; on the % scale 0 is the no-effect control and ±100 the full control effect; nearly all actives have a fitted effect of over 60% in size
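First, TGR (20 nM dispensed) and NADPH were mixed with compound. Second, a 15 min room-temperature incubation followed. Third, further NADPH and then DTNB were added to start the reaction. Finally, TNB absorbance was monitored kinetically.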
Pf growth 96h – P. falciparum growth inhibition at 96 hours. Potency, µM (doses to about 28.7 µM), for inactives: at the top dose activity change, negative = inhibition, usual class: inhibitors. 6.9% of 320,000 active. P. falciparum luciferase reporter growth, 96 h. AID 504834; further: potency means the concentration at half of the fitted maximal effect; on the % scale 0 is the no-effect control and ±100 the full control effect
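Two-generation exposure (96 h) targets delayed-death phenotype. Reporter parasites carrying integrated firefly luciferase, in red cells at 2% hematocrit and 0.05% parasitemia final, kept at 37 C, 5% CO2; luminescence loss indicates inhibition.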
SARS PLpro yeast – blocks SARS-CoV papain-like protease in a yeast assay; S. cerevisiae expressing SARS-CoV PLpro, growth rescue; Potency, µM (titrated, usually from 32.9 µM), without a hit: at the top dose activity, positive = growth rescue, most hits filed as activators; 0.19% of 330,000 active; calls by dose curve; further: potency means the concentration at half of the fitted maximal effect; 0% is about no effect; nearly all actives have a fitted effect of over 55% in size
Pf growth 48h – inhibits P. falciparum growth in the first generation, 48 h. P. falciparum luciferase growth in erythrocytes, 48 h. Potency, µM (highest dose often 28.7 µM), inactives show top-dose activity change, negative = inhibition, usual class: inhibitors. 5.9% of 310,000 active; further: potency means the concentration at half of the fitted maximal effect; on the % scale 0 is the no-effect control and ±100 the full control effect
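Growth was read as firefly luciferase luminescence after a 48 h, 37 C, 5% CO2 exposure of compounds to reporter-bearing P. falciparum cultures (0.1% parasitemia, 2% hematocrit final) in Albumax-supplemented RPMI 1640.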
Active calls of the source: *; ? = inconclusive; / = no result given; [ ] = dose if it differs, or a comment. Rows were chosen to be rich in hits. Some 15% of all compounds tested hit in one or more screens of this group. Unless noted, the call rests on the fitted dose curve; in most records, active means well fitted curve in the direction sought with a large enough effect; inconclusive means small, poorly fitted or top-dose-only effect, or another doubt; inactive means no such curve, though single readings can be large; an effect the other way counts as inactive or inconclusive.

SMILES	HCMV inh	HCV inhibitor	Sm TGR inh	Pf growth 96h	SARS PLpro yeast	Pf growth 48h
COc1ccc(OC)c(CNS(=O)(=O)c2c(C(=O)N3CCC(C)CC3)c(C)n(C)c2C)c1	?	/	0%	/	/	/
COc1ccc(Cl)cc1NC(=O)C(C)N1CCN(C/C=C/c2ccccc2)CC1 (stereo unspecified)	3	?	-14%	12µM*	-1%	/
COC(=O)c1ccccc1NC(=O)NCc1ccncc1	-22	1%	/	13µM*	-1%	-2%
Cc1cc(=O)[nH]c(N/N=C/c2ccc(OC(=O)c3cccnc3)cc2)n1	-65*	-2%	-4%	38%	0%	6%
CCc1cccc(CC)c1N(COC)C(=O)Cn1c(CC)nc2ccccc21	-38	/	-4%	/	/	/
CSc1nc(N2CCOCC2)c2c(c1C#N)CC(C)(C)OC2	34	-15%	4%	/	10%	7%
Cc1cc2nccc(-c3ccco3)n2n1	-30	-28%	4%	3%	12%	7%
O=C(Nc1ccccc1C(=O)Nc1nnc(C(F)(F)F)s1)c1ccccc1Cl	-103*	11µM*	10%	4.7µM*	-1%	?
CC(Sc1nc2sccc2c(=O)n1-c1ccccc1)C(N)=O (stereo unspecified)	13	-11%	7%	1.7µM*	1%	?
N#Cc1c(-c2ccco2)cc(C2CC2)nc1N	-22	25µM*	10µM*	43%	-4%	16%
CN(C)c1ccc(N=Nc2ccccc2C(=O)OCC(=O)N(C)C2CCCCC2)cc1	34	12%	-16%	?	-14%	-24%
CCn1c(-c2cc(-c3ccccc3OC)nc3ccccc23)n[nH]c1=S	27	?	-2%	3.3µM*	-8%	2.6µM*
Cc1ccc(NC(=O)c2cc(-c3cccs3)nc3ccccc23)c(C)c1	7	/	5%	/	/	/
O=C(CN(C(=O)Cn1nnc(-c2ccccc2F)n1)c1cnc2ccccc2c1)NCC1CCCO1 (stereo unspecified)	-24	3%	?	?	3%	9.3µM*
COc1cccc(-n2nnc3c(=O)n(CC(=O)Nc4ccccc4C)cnc32)c1	12	16%	1%	-10%	0%	-26%[1.15 µM]
CCc1nnc(N/N=C/c2ccccc2F)n1N	-80*	-2%	1%	-22%	-2%	28%
CCOc1ccc(/C=N/NC(=S)NC2CC3CC2C2C=CCC32)cc1 (stereo unspecified)	27	-9%	12%	0.66µM*	-2%	4.1µM*
Cc1ccc(Cn2cccc(NS(C)(=O)=O)c2=O)cc1	11	-9%	-29%	68%	5%	3%
Cc1ccc(S(=O)(=O)Nc2c(C)[nH]c(=O)[nH]c2=O)cc1C	-5	-1%	-16%	2.6µM*	1%	-1%
COc1cc(C2Nc3cccc4cccc(c34)N2)ccc1O	-4	-7%	4µM*	?	?	?
CC(C)(C)c1ccc(-c2cn(-c3ccc(Br)cc3)c3[n+]2CCCS3)cc1	-98*	?	3%	?	0%	2.6µM*
Cc1cccc(C)c1NC(=S)NC(C)CCc1ccccc1 (stereo unspecified)	-17	?	-11%	?	-18%	-81%
Cc1ccnc(NS(=O)(=O)c2ccc(NC(=O)c3snnc3C)cc2)n1	11	10%	-4%	-10%	4%	15%
Cc1cccc(-n2c(O)c(C=NCCCN3CCOCC3)c3ccccc3c2=O)c1	-9	9%	-11%	?	0%	7.4µM*
CCc1ccccc1Nc1nc(N)nc(COC(=O)CCC(=O)c2ccc(F)cc2)n1	/	7%	-1%	?	-2%	?
SMILES	HCMV inh	HCV inhibitor	Sm TGR inh	Pf growth 96h	SARS PLpro yeast	Pf growth 48h
Cc1ccc(N(Cc2ccccc2)C(=O)c2cccc(S(=O)(=O)N3CCOCC3)c2)cc1	-38	-11%	0%	10µM*	4%	10µM*
Cc1nc2scc(-c3cccs3)c2c(=O)n1-n1cccc1	?	?	2%	43%	-4%	?
O=[N+]([O-])c1cccc(NC(=S)N2CCN(c3ccccn3)CC2)c1	-65*	?	-6%	?	6%	-3%
CC1=C(C(=O)OC(C)(C)C)C(c2ccco2)C(C#N)=C(N)O1 (stereo unspecified)	28	-13%	-26%	2.1µM*	2%	0%
CCOC(=O)C1CCN(C(=O)c2cc(C(C)(C)C)nn2Cc2ccccc2)CC1	1	-3%	8%	1.2µM*	1%	1.2µM*
CN(CC(=O)Nc1ccccc1Br)CC(=O)Nc1ccccc1-c1ccccc1	-18	?	-3%	?	-7%	?
C#CCOCCOCCOCCNc1nc(N2CCN(C(=O)[C@H]([C@@H](C)CC)n3cc(CCCN=C(N)N)nn3)CC2)nc(N2CCN(C(=O)[C@H]([C@@H](C)CC)n3cc(CCC(=O)O)nn3)CC2)n1	8	3%[8.37 µM]	/	/	/	/
CCOC(=O)CCc1c(C)nc(-n2[nH]c(C)c(CCO)c2=O)[nH]c1=O	-24	12%	16µM*	?	-2%	?
O=C(N/C(=C\c1ccccc1)C(=O)N1CCOCC1)c1ccco1	71	11%	8%	?	9%	-12%
CCOc1cc(CNCC2CCCO2)cc(Br)c1OCC(N)=O (stereo unspecified)	-69*	-11%	0%	45%	2%	53%
O=C1OCCN1C(=O)[C@H]1[C@H](c2ccc([N+](=O)[O-])cc2)C(c2ccc(F)cc2)=NN1c1ccccc1	1	?	/	/	17%	/
CS(=O)(=O)NC1c2cccc3cccc(c23)C1Sc1nncn1/N=C/c1ccco1 (stereo unspecified)	52	-18%	50µM*	216%	7%	-4%
Cc1ccc(S(=O)(=O)CCc2nnc(N)s2)cc1C	21	9%	0%	?	11%	1%
O=C(CCCOc1ccccc1)Nc1cccc(S(=O)(=O)N2CCCCCC2)c1	?	?	-11%	?	1%	?
CCN1CCN(CCOc2cccc(Oc3ccccc3)c2)CC1	17	?	/	32%	0%	-8%
CCOc1ccc(/C=N/NC(=S)NC2CC3CCC2C3)cc1 (stereo unspecified)	?	?	8%	?	0%	?
